This is a sample that favours compounds with a hit; in the whole collection about 3.5% have one here.
BoNT F protease: inhibitors of Botulinum neurotoxin F light chain protease | Multiplex microsphere protease cleavage assay, flow cytometry | inhibition, % at 10 µM | hit rate 0.22% among 360,000; in the data active means inhibition above about 35%, passing the limit was not always enough; inconclusive means no clear call, values can overlap the other calls; further: plate controls were buffer without enzyme for full effect and enzyme alone for no effect
Anthrax LF inh2: inhibitors of Bacillus anthracis lethal factor protease; multiplex microsphere protease cleavage assay, LF; inhibition, % at 10 µM; hit rate 0.12% among 360,000; AID 588501; further: plate controls were buffer without enzyme for full effect and enzyme alone for no effect
Target sequence (P15917 whole entry, looked up): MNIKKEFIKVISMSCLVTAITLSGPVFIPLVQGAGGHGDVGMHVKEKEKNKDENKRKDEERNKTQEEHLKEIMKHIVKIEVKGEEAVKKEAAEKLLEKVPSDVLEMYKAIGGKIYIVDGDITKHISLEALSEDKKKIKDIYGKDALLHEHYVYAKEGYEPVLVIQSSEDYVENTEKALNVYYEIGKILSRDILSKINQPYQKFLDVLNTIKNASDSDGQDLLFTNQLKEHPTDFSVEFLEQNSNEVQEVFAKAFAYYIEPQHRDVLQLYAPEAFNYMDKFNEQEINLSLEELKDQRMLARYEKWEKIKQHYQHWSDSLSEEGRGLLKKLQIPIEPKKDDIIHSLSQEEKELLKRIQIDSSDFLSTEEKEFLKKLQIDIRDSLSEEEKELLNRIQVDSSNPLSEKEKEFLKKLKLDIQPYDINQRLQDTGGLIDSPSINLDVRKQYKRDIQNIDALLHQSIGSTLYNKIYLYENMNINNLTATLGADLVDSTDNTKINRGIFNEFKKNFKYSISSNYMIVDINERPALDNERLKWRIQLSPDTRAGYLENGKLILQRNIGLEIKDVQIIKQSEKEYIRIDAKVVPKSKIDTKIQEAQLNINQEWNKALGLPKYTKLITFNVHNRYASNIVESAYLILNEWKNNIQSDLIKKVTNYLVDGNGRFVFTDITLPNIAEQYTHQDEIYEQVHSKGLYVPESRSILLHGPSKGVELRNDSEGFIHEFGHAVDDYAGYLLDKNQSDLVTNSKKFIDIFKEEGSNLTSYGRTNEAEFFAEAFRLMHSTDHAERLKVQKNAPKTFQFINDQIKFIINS
Bead autofluor: flagged as autofluorescent in microsphere protease counterscreen; compound autofluorescence counterscreen, microsphere flow cytometry; stronger effect = higher value; fluorescence intensity (concentration not given with the values); hit rate 3.1% among 360,000; AID 624483; in the data active means fluorescence intensity above about 16000; inconclusive means no clear call, values can overlap the other calls
BoNT-A LC inh2: blocks Botulinum neurotoxin A light chain protease; hit rate 0.17% among 360,000; AID 588499; inhibition, % at 10 µM; multiplex microsphere protease substrate cleavage, flow cytometry; further: plate controls were buffer without enzyme for full effect and enzyme alone for no effect
Starred values were filed as active, the others as inactive; ? = inconclusive. Unless noted, no stated cut-off is given here; in the data, active means inhibition above about 30%; inconclusive means no clear call, values can overlap the other calls; inactive means below that.

SMILES	BoNT F protease	Anthrax LF inh2	Bead autofluor	BoNT-A LC inh2
Cc1[nH]n(-c2ccccc2)c(=O)c1S(=O)(=O)c1ccccc1	-1	-2	16181*	0
Cc1ccccc1NC(=O)Cn1nc(-c2ccccc2)nc1-c1ccccc1	1	0	16150*	1
Nc1nncn1C(=O)c1cc(Br)ccc1Cl	-3	9	9504	1
CCOC(=O)c1[nH]c2ccccc2c1NC(=O)c1nonc1C	3	-2	21361*	?
CC(=O)Nc1ccc(S(=O)(=O)N(C)CC(=O)OC(C)C(=O)N(C)Cc2ccccc2)cc1 (stereo not drawn)	6	2	5145	3
COc1ccc(S(=O)(=O)N2CCCCC2)cc1NC(=O)CCCOc1ccc(C)cc1	-7	-16	3793	0
Cc1ccc(OCc2nnc(SCC(=O)Nc3ccc4c(c3)OCO4)n2C)cc1	-14	-6	26293*	-8
COc1ccc(CCN(C)C(=O)CCNS(=O)(=O)c2ccccc2C(F)(F)F)cc1OC	0	-2	3914	0
CCC(=NCc1cc(OC)cc(OC)c1)c1c(O)n(C)c(=O)n(C)c1=O	-2	-5	24024*	?
Cc1nc(NC(=S)NC(=O)c2ccccc2)sc1C(=O)N(C)C	1	-3	21936*	1
Cc1cc2n(n1)C(c1ccc(N(C)C)cc1)Nc1ccccc1-2 (stereo not drawn)	-5	-2	20611*	-3
CCOC(=O)c1c(-c2ccccc2)csc1NC(=O)c1ccc(S(=O)(=O)N2CC(C)OC(C)C2)cc1 (stereo not drawn)	-1	-1	23061*	2
Cc1ccccc1OCC(O)COc1ccccc1C	-9	1	?	0
COc1cc(C2C(=O)N(C3CCCC3)CC(=O)N2Cc2ccco2)ccc1OC(C)C (stereo not drawn)	5	-2	21363*	5
CCNC(=O)C1(C)CCN(C(=O)c2ccccc2OC(F)(F)F)C1 (stereo not drawn)	1	2	3397	0
CCCCn1nnnc1NCc1cc(OC)c(OC)cc1OC	0	0	16650*	0
C=CCCCOc1ccc(C(=O)O)cc1	-2	-2	21372*	-3
COc1ccc(S(=O)(=O)NC(=O)C2(C)CCN2C(=O)Cc2cccc3ccccc23)cc1 (stereo not drawn)	-7	2	3863	-1
CC(Sc1nnc(-c2ccco2)o1)C(=O)NCCC1=CCCCC1 (stereo not drawn)	-4	-5	4089	1
Cc1ccc(-n2nc3c(=O)n(CCCC(=O)NCc4cccc(F)c4)nc(C)c3c2C)cc1	0	2	5820	-3
O=C(c1cc(-c2cccs2)on1)N1CCOCC1	-6	0	21693*	-2
Cc1ccc(S(=O)(=O)Nc2nc3c(s2)C(=O)CC(C)(C)C3)cc1	-2	0	2060	0
Cn1cccc1/C=C1\SC(=Nc2ccc(O)cc2)NC1=O	-3	-9	3927	-3
Fc1ccc2c(c1)C1C=CCC1C(c1cc3c(cc1Br)OCO3)N2 (stereo not drawn)	6	-9	19890*	?
COc1ccc(Cl)cc1N(CC(=O)Nc1cccc(SC)c1)S(C)(=O)=O	4	-6	21540*	4
SMILES	BoNT F protease	Anthrax LF inh2	Bead autofluor	BoNT-A LC inh2
COc1ccc(N2CCN(C(=O)c3ccc(S(=O)(=O)N4CCCC4)cc3)CC2)cc1	-5	-2	4592	0
OC(COc1ccc2cc(Br)ccc2c1)CN1CCCC1 (stereo not drawn)	-5	-4	23249*	-3
CC(C)(C)c1cn(-c2ccc(F)cc2)c(=S)[nH]1	9	0	19889*	?
O=C(Cc1ccc(Cl)cc1)NC1CCCN(Cc2ccccc2F)C1 (stereo not drawn)	19	7	4032	0
COCc1nnc(NC(=O)c2ccc(NC(=O)C(C)C)cc2)s1	-3	-2	23228*	-2
CCC(C)N1CCN(S(=O)(=O)Cc2ccccc2)CC1 (stereo not drawn)	16	2	2928	-2
CC(=O)c1cccc(NS(=O)(=O)N2CCOCC2)c1	6	?	?	-1
Cc1cc(CC(C)C)n(-c2nc3ccccc3c(=O)n2OCC(=O)N(C)C)n1	-18	3	3699	-1
Cc1nc2ncnn2c(C)c1CCC(=O)Nc1csc(N)n1	3	-15	18816*	?
COC(=O)c1c(NC(=O)c2ccc(Br)s2)sc2c1CCC2	2	-4	21623*	3
CC(C)n1nc(C(=O)Nc2nnc(SCc3c(Cl)cccc3Cl)s2)c2ccccc2c1=O	13	0	19535*	10
COc1ccc(CCNC(=O)[C@@H](NC(=O)c2ccccc2F)C(C)C)cc1OC	3	-3	4469	0
CSc1nc(NC(C)(C)C)nc(Oc2ccc(=O)[nH]n2)n1	-1	-4	19465*	1
CCCCCC(=O)Nc1c(-c2ccc(OC)cc2)c(=O)c2ccccc2n1C	5	-4	21066*	4

Screening results: PubChem, NMMLSC
